According to PubChem BioAssay AID1508600 (Functional Genomics Laboratory (NCATS/FGL), 2020):
Among all 53,000 sequences or so, about 3,700 (7%) were called active.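 Rule for the calls: active = gene knockdowns whose robust z-score for IL-1 alpha signal is at least 2 or at most -2, so actives lie on both sides; inactive = the rest.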 The sample as a whole holds a higher share of actives than the screen did.

Experiment: Components of the Cytosolic LPS Sensing Pathway: Gene Identification via Genome-wide siRNA Screen;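 note: robust z of the log signal after scaling to non-targeting control siRNA wells of the plate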
Conditions: RAW264.7 macrophages, IL-1a HTRF, actives lie on both sides, screened at 100 nM (by protocol), cells primed 5 h with Pam3CSK4 first
Outline: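 Using IL-1a HTRF as read-out, the screen measured release from RAW264.7 cells after 48h siRNA knockdown (100 nM), 5 h Pam3CSK4 priming and 24 h cytosolic LipidA. Values were expressed relative to negative-control wells as robust z-scores.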

z-score, inactive:
GGAACAGGUGAUCCGCUACTT against Lzts2 1.26
GGUCCAUGCUCUCAUGAGUTT against Batf2 -1.34
GGAACAAUGCUCAAUUUUUTT against Rfc1 1.63
GCUCAUGCAUGGCUGUACATT against Gbp9 0.603
GGUGUUGGAAGAGAUGCUGTT against Ap3m2 0.405
GGCUGUGCAAGCAAAACCUTT against Mad1l1 -1.43
GGUGAAAAUCAAGCUGAAUTT against Smarca2 1.36
GGGACUUGUCCAUCCUUUUTT against Qrfprl -1.71
GGACAUAUUUCCAACAUGUTT against Mob3b -1.34
GGAAAGAUUUCGAACAAUCTT against Rab1a 1.66
GGAAUCAUCUUUGUGGAGATT against Nudt22 -0.733
GGUUGUAUUGGAUAUCAAGTT against Ceacam2 0.953
CCAUCUAUGGUAUGGAGCGTT against Abcg4 0.606
CGGUCAUGUCUACAUGUGCTT against Cfp -0.0864
GCAGCAACAUUCUUUGGAUTT against Adk 0.986
GGUCAAUCUUUGGAGUAUUTT against Stk39 -0.129
GGGUCACCCAUUAUUUUAUTT against Phyhip -0.899
GCUAUUGGUGCUUCAGUCCTT against Rtel1 -0.458
GGUCAUUCUUAAUUGUUCATT against Kpna6 0.939
GGGUCCUAAGACUAUUGAUTT against Eif4g1 0.274
GCCCUUUUACGGCAACAGATT against C2cd5 -1.48
GCUGAACAAUUUUCAACAATT against Sclt1 -0.958
CGACCAAAAUCAAAACAGCTT against Defb12 -0.093
GCUCAUUGCACUAAAAGACTT against Tnnt1 -1.92
GGAAAAUGUUGAAGUGGAATT against Ndufa5 -0.805
CCAGAUUCGAAUAUCUAAGTT against Mrps30 0.935
GGAUGAGAAGAAAGAAGAUTT against Srrt -1.36
GCAAAUUCACCGGAAAAUGTT against Sorbs3 1.04
GGUGGCUCAGAAAUCCUAUTT against Rbpjl -0.206
GGGCUUUGAUCAGUUCUACTT against Hoxd11 1.88
GCCUAUUUCCGUGAACCCGTT against Mgmt -1.04
GGGAAAGUCGUUGAAAUUUTT against Stx18 0.941
GGAUCUUCCUCAUCACCCUTT against Ube4a 0.657
AGAAUCUUUAAAGGAAGUCTT against Olfr325 0.229
GGCCCAUCUGAGGAAGCUUTT against Magea4 -1.55
CCCUCUCCCUUCAAUGUGGTT against Cblif -1.38
GGGUAGAAAAGUGCAAUUUTT against Has2 0.0317
CCUAGACAAUACUUGCCUGTT against Gpr180 0.873
GGCACAUAUGAGGACUACCTT against Myl6b 0.786
GGAGGACAUGGACACAGUCTT against Slc39a7 -0.805
GCCGUCUUUACAUUCCUGATT against Olfr605 0.8
GGCCAAGUGCACCAUCCUATT against Gng13 -0.852
GGAUUUUGUUUCAGGUGGATT against Itgb8 1.78
GGUAUUCUGGCAAGACCACTT against Aatf 1.31
GGGAUAAAGAGAGACCCAATT against Flywch1 0.889
GGACUUCCCGAACUACAUATT against Zfp52 0.0339
GCUAAAAUAUUAGGGAAGCTT against Timm29 0.429
CCACUGUGUGACAUUAAAGTT against Metap2 -0.799
GGCCGAAUCACAGAAACUCTT against Mrps18a 1.87
GCAUCUACCAUGGAAAUAUTT against Clcn7 0.053
CCCUGUUACGAAGUUUAACTT against Slc17a7 -1.27
GGCAAUAACAUUGCCUCGGTT against Igf1r 0.632
GCUCAGUACCGCACAACCATT against Dus3l -0.827
GGACCAGCACAUGUGGAUUTT against Olfr547 0.31
CGACAGUUACUUGCCCAGATT against Rasgrp3 -1.36
GGAGAAGCAGAUUCUUCAATT against Calhm6 -0.0547
GGACAUCCAGACAAUGAGGTT against Fam13b -1.62
GGAACACAACUUCCUGUUCTT against Map11 1.05
GCUAAGUGCUCGAAUCCGATT against Cnppd1 -0.326
GCCCAUGUAUCCAAAAGAATT against Cnmd -1.59
GGAGGAAAAGGCUUUUCGATT against Ccdc70 1.04
GGCCAAACAACUGGUGAAGTT against Nelfe -0.832
GGAAGUUUCUGGAAACACATT against Mbd3 -0.487
CCUCAAGAUAAACCGACAATT against Bard1 0.388
GCAUGUGCUAUAAUGAUCATT against Gm5444 0.256
UUAGCCACUCAUUGUUCCATT against Olfr1303 -0.133
GAGUGAGAAAGCCAGAGACTT against Acaa1a 0.188
GCAUUUCGCCUCUUUCAUATT against Elac1 -0.405
GGAUGAGAAUGGUUAUACUTT against Asz1 0.328
CCAAAGCUAGGUCAUUUUATT against Slc31a2 0.72
GCCUUAAUGCUUCAAGGUGTT against Hspd1 0.021
GGAUACAAAGAGAGUUGUCTT against Eif3c 1.23
GCAGCAUUGACUGAAGAUCTT against Lce1m -0.316
GGUGUUUGAAGAGCUGACATT against Pde6b -1.85
GGACCAUGUGGACUUUAGCTT against Sema7a -0.522
GGUCAAACAAGAAACAGUUTT against Prdm1 0.417
GGGUUCAAGAUAUCAAGUATT against 4933434E20Rik 1.23
GCCAAUGAAAACCUUUUGCTT against Parp9 -0.736
GCAAGCAUGCUCAUAAAGATT against Cast -0.142
GGAGUAUCGUUUAUUCAUUTT against Slc2a2 0.161
UGGUCGGCUAGAUGAUGGATT against Wdr34 -0.7
CCUGACGAUUGAGUAUCAUTT against Tubgcp4 -0.267
GCUAAUUCAUGAAUUGAUGTT against Ofd1 1.01
CGAUUACAUCCUUUUUGACTT against Gpn3 -0.228
GGAACUCCAACAGGACUUUTT against Slc26a9 -0.565

z-score, active:
GCGAGGUGUCUCUAUCAACTT against Mrpl11 3.37
GGAGCAGAUUAAAUCCCUGTT against Krt8 2.46
GGCCAUGGAGAACAUAUGCTT against Trpm8 -2.09
CCUGCUAUACAUUGAACCCTT against Lhcgr 2.52
CGAGCUCAGGCCUAUUAAATT against Cdh12 3.39
CCUCAGAAAAAGCCUAUAGTT against Kcnj3 -2.13
CCUCUAUUCUCCGUCUAUGTT against Fars2 2.45
GGAAACAGGUCUGUCCCAATT against Ankle1 -2.22
GGCAGUAAUAGGAGACCAUTT against Ces1d 2.76
CCUAGUCCUGAUUUAUCAGTT against Ddx39b -2.02
GGAAGUAGCUUAUUGUUCUTT against Polr2b -2.69
GGGCUAGCAUCACAGUUUUTT against Tigd3 2.3
GGACAGAAUUGAAAUGCCUTT against Ropn1l -2.08
GGAAGCAGGGCAGCUUAUUTT against Hbq1a -2.22
GGCUGAUCCAUUUUCACAATT against Adam6a -2.77
GGCUGUUAUACACUAUCUGTT against Tirap -2.71
GGGCUACAAGAAAAAGUAUTT against Krt85 2.69
GCUAUUUUUAUAAGGGCCATT against Sh2b2 2.94
GGACCAAGCCACCAAAACUTT against Vmn1r78 -2.28
GGAAGUCAGACAGAUUUAATT against Prss33 2.69
GGACAUGUGUAAAUAAUCATT against En2 3.4
GAAAUGCAAGACUCUGCACTT against 1700020L24Rik -2.66
